The campaign covered roughly 220,000 compounds. About 8,200 (3.7%) were called active.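 How the source made its calls: active means compounds that reduced the stress-induced luciferase reporter signal by more than about 70% of percent inhibition (limit read from the data); inactive means the rest.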 Only a selection was taken, and actives are over-represented in it overall.
Assay: blockers of ER-stress CHOP reporter expression – cell-based, unfolded protein response, luciferase reporter, primary screen (AID 2732);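 further: 0% = tunicamycin plus vehicle and 100% = wells without tunicamycin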
Settings: CHO-K1 CHOP-promoter luciferase, tunicamycin-induced, 15-18 h; at 10 µM; stronger effect = higher value

Compound	inhibition
O=C(COc1ccc(Cl)cc1)N1CCN(S(=O)(=O)c2ccc(Cl)cc2)CC1	42.3% (inactive)
Oc1ccc2ccccc2c1N=Nc1nccs1	-57.9% (inactive)
O=C(Nc1ccc(N2CCN(C(=O)c3ccccc3)CC2)c(Cl)c1)c1ncn[nH]1	37.5% (inactive)
O=C(c1ccco1)N1CCN(CCOc2ccccc2)CC1	1.67% (inactive)
COc1ccc(C(=O)Nc2ccccc2C(=O)N/N=C/c2ccc(O)c(OC)c2)cc1	88.8% (active)
O=C1/C(=C/c2ccc3c(c2)OCO3)CCC/C1=C\c1ccc2c(c1)OCO2	10.8% (inactive)
Cc1ccc(-n2c(SCC(=O)Nc3ncc(Cl)cc3Cl)nc3ccccc32)cc1	49.5% (inactive)
O=S(=O)(Nc1ccc(OC(F)(F)F)cc1)c1cccc2nonc12	-2.82% (inactive)
Cc1ccc(-c2noc(CSc3nnc(-c4ccncc4)n3-c3ccc(F)cc3)n2)cc1	35.3% (inactive)
O=C(Cc1cccc2ccccc12)NNC(=O)Nc1ccc(Cl)cc1	13.2% (inactive)
Cc1ccc(C(=O)Nc2nnc(-c3cccs3)s2)cc1C	48.9% (inactive)
COC(=O)/C=C\C(=O)Nc1cccc([N+](=O)[O-])c1	107% (active)
CC(C)(C)C(=O)OCc1nc(-c2ccc(O)c(O)c2)cs1	-105% (inactive)
COc1cc(/C=N/O)ccc1OCc1ccc([N+](=O)[O-])cc1	2.17% (inactive)
O=S(=O)(c1ccc(NC(=S)NN=C(C2CC2)C2CC2)cc1)N1CCOCC1	-4.48% (inactive)
CCOC(=O)c1c(C)[nH]c(=S)c(C#N)c1-c1ccccc1	-25.2% (inactive)
O=C(CSc1ncn[nH]1)Nc1nc(-c2cccc([N+](=O)[O-])c2)cs1	7.63% (inactive)
CN(c1ccccc1)S(=O)(=O)c1ccc(Cl)c(C(=O)OCC(=O)NCc2ccco2)c1	29.9% (inactive)
Cc1ccc(-c2nc3ccccc3[nH]c2=O)cc1	-30.2% (inactive)
Cc1cccc(NC(=O)c2cccc(C(F)(F)F)c2)c1	2.04% (inactive)
Cc1cccc(N(C)C(=O)c2cc3c(=O)[nH]c4ccc(C)cc4c3s2)c1	80.4% (active)
Cc1ccc(S/C(=N\S(=O)(=O)c2ccc(Cl)cc2)c2ccccc2)cc1	85.7% (active)
CCC(=O)/C(=C(/O)c1ccccc1)c1nc2ccccc2[nH]1	-37.6% (inactive)
Cc1ccc(-c2csc(NC(=O)Cn3[nH]c(=O)c4ccccc4c3=O)n2)cc1	80% (active)
CCOc1ccc2c(c1)C(c1ccc(C)cc1)=NNC(c1ccc(C)cc1)=N2	37.2% (inactive)
COC(=O)[C@H](CC(C)C)NC(=O)N1CCCCC1C (some centres not stated)	16.1% (inactive)
CCOC(=O)C(C)Sc1nc2ccccc2c(=O)n1CC1CCCCC1 (configuration not stated)	99.3% (active)
